# From publication PMC4336329 (PLoS ONE, 2015)
# Hit rate of the full screen: of about 310,000 compounds, about 14,000 (4.5%) showed an effect of 50% or more. The effect is printed as a negative number. This excerpt belongs to a sample that is enriched for strong results.
# Biological target: human ether-à-go-go-related gene (hERG) potassium channel (human, UniProt Q12809)
# Assay: primary screen, population patch clamp on CHO cells stably expressing hERG; higher = less effect of the substance
# 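Also: peak tail current of the secondary pulse compared with the same well before compound.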
# Chain of human ether-à-go-go-related gene (hERG) potassium channel (Q12809 whole entry, looked up): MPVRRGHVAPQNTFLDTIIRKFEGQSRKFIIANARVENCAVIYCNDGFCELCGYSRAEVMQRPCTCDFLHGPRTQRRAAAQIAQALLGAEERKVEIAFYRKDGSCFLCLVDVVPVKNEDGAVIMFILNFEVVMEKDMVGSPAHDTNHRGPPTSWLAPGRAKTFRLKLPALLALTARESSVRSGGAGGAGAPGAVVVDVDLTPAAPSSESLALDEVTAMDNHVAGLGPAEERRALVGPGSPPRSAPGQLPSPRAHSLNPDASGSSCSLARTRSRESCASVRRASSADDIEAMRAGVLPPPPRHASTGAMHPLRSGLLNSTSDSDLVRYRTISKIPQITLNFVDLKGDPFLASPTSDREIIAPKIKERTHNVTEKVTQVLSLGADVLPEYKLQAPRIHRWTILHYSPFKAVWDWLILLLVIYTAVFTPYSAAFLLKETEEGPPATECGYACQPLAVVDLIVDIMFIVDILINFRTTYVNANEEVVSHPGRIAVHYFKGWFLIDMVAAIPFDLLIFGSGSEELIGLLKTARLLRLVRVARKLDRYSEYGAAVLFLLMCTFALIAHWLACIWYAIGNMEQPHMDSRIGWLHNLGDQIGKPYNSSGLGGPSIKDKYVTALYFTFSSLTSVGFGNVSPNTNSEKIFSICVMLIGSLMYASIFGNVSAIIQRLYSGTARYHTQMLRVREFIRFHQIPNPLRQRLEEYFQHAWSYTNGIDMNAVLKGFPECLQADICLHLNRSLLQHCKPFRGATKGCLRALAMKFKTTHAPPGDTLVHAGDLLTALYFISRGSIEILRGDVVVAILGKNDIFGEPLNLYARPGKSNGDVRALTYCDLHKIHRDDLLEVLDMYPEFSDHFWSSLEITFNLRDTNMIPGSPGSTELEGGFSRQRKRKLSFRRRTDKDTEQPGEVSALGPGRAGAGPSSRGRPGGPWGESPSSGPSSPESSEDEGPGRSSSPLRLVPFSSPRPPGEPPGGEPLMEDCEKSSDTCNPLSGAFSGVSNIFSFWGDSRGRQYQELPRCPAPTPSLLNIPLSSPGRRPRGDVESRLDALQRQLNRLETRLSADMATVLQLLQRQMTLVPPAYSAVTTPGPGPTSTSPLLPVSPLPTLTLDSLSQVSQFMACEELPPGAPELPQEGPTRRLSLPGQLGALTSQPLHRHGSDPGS
row,SMILES,"hERG current change (%, negative = inhibition) at 10uM"
1,Cc1cccc(Nc2nc(N)nc(CN3CCC(C)CC3)n2)c1C,-37.6%
2,Cc1onc(-c2ccccc2)c1C(=O)N1CCN(S(=O)(=O)c2ccccc2C(F)(F)F)CC1,22.6%
3,Cc1cccc(C)c1OC1(c2ccccc2)OC(=O)c2ccccc21 (stereo not drawn),10.9%
4,Cc1ccc(C2=NOC(=O)/C2=C\c2ccc(C)o2)cc1,6.75%
5,CC(C)(C)OC(=O)N[C@@H](CC(=O)OCc1ccccc1)C(=O)O,10.9%
6,O=C(CN1C(=O)NC2(CCCCCC2)C1=O)N1CCC(Cc2ccccc2)CC1,-24.4%
7,Cc1ccc(C(=O)N/C(=C\c2cccs2)C(=O)NCCCn2ccnc2)cc1,-70.3%
8,COc1ccc(-c2cn[nH]c2-c2ccc(OCC(=O)NN)cc2O)cc1OC,18.3%
9,COc1ccc(OC)c(NC(=O)c2ccccc2SC)c1,-40.2%
10,CCCc1cc(=O)oc2cc(OCC(=O)NCCCn3ccnc3)c(Cl)cc12,-72.3%
11,O=C(CC1NCCNC1=O)Nc1ccc(Oc2ccccc2)cc1 (stereo not drawn),25.6%
12,CCCNC(=O)c1nn2c(C(F)(F)F)cc(-c3ccccc3)nc2c1Cl,-4.1%
13,Cc1cc(=O)oc2cc(OCC(=O)N3CCN(Cc4ccc5c(c4)OCO5)CC3)ccc12,-42.9%
14,Cc1cccc(C)c1NC(=O)Cn1c(=O)n(CCCC(=O)NC2CCN(Cc3ccccc3)CC2)c(=O)c2ccccc21,-58.6%
15,COc1ccccc1N1CCN(C2CCN(C(=O)c3cc(OC)c(OC)c(OC)c3)CC2)CC1,-23.1%
16,COc1ccc(/C=N/NC(=O)C(C)n2nnc3ccccc32)cc1OC (stereo not drawn),2.4%
17,CCOc1ccc(NC(=O)CN(C)C(=O)CC(NC(=O)c2ccccc2)c2ccccc2)cc1OCC (stereo not drawn),-51.9%
18,CC(NC(=O)c1cccs1)C(c1cccs1)N1CCN(Cc2ccccc2)CC1 (stereo not drawn),-72.7%
19,Cc1ccc(Nc2nc(N)nc(CN3CCCCCC3)n2)c(C)c1,-45.8%

row,SMILES,"hERG current change (%, negative = inhibition) at 10uM"
1,O=C(c1ccc(F)cc1)N1CCC(N2CCCCCC2)CC1,-26%
2,Cc1cnc(CN2CCCC(C(=O)c3ccc4c5c(cccc35)CC4)C2)[nH]1 (stereo not drawn),-31.7%
3,Cc1ccc(S(=O)(=O)N2CCN(C(=O)CCC(=O)NCc3ccc(F)cc3)CC2)cc1,-24%
4,CN1C(=O)C(C)(C)c2cc(S(=O)(=O)N3CCCC(C(=O)NCc4ccccc4Cl)C3)ccc21 (stereo not drawn),2.18%
5,CC(C)Oc1cccc(C(=O)NC(=S)Nc2ccccc2)c1,-7.26%
6,COc1ccc(C2=NOC(Cn3nc(C(=O)O)cc3-c3ccccc3)C2)cc1 (stereo not drawn),-10.3%
7,Cc1cccc(C(=O)OCC(=O)c2c(N)n(CC(C)C)c(=O)n(C)c2=O)c1[N+](=O)[O-],-29.1%
8,CC1Cc2ccccc2N1S(=O)(=O)c1cccc(C(=O)NCc2ccccn2)c1 (stereo not drawn),-67.6%
9,CC(=O)c1c(C)[nH]c(C(=O)COC(=O)COc2ccccc2F)c1C,-3.3%
10,O=C(c1ccc(F)cc1)N1CCC2(CC1)NCCc1[nH]cnc12,4.43%
11,O=C(NC1CCN(Cc2ccccc2)CC1)c1cccc(S(=O)(=O)Nc2ccc(Br)cc2)c1,-59.7%
12,OCCC1CN(Cc2nc(-c3ccc(F)cc3)cs2)CCN1CCc1ccccc1 (stereo not drawn),-80.6%
13,Cc1coc2cc3oc(=O)c(CCC(=O)NCCCn4ccnc4)c(C)c3cc12,-41.4%
14,COc1cc(/C=C/C(=O)c2ccc(Cl)s2)cc(OC)c1O,-74.4%
15,Cn1c(=O)c2c(nc(SCC(=O)O)n2Cc2cc3c(cc2Cl)OCO3)n(C)c1=O,6.88%
16,CSc1cccc(NC(=S)NCCCO)c1,-4.03%
17,O=C(Nc1ccnn1C1CCN(CCCc2ccccc2)CC1)c1ccccc1Cl,-82.2%
18,O=C(CCCCCN1C(=O)CCC1=O)Nc1ccc(Cl)c(C(F)(F)F)c1,-58.7%
19,COc1ccccc1C(=O)NCCC(=O)OCC(=O)Nc1ccc(S(N)(=O)=O)cc1,-2.51%

row,SMILES,"hERG current change (%, negative = inhibition) at 10uM"
1,O=C(Cn1c(=O)n(CC2CCCO2)c(=O)c2ccccc21)c1ccc(Cl)c(Cl)c1 (stereo not drawn),-16.4%
2,O=C(NCc1ccccc1)c1ccc2nc(N3CCOCC3)sc2c1,-5.89%
3,Cc1ccc(NC(=S)NNC(=S)NC2CCCCC2)cc1,21%
4,COc1ccc(CCN2CCCC(CN(C)C(=O)c3ccoc3)C2)cc1 (stereo not drawn),-72.9%
5,O=C(COc1ccc(F)cc1)Nc1c(C(=O)N2CCC(N3CCCCC3)CC2)oc2ccccc12,-81.1%
6,COCCCNC(=O)c1cc(-c2cccnc2)nc2ccccc12,16.6%
7,Nc1nc(NCCCN2CCOCC2)nc(Nc2ccccc2)c1[N+](=O)[O-],-36.5%
8,CCCCN1CCC(COC(=O)c2cc(Cl)c(N)c3c2OCCO3)CC1.Cl,-59.4%
9,Cc1ccccc1CN(CC(=O)Nc1cccc([N+](=O)[O-])c1)S(=O)(=O)c1ccc(Cl)cc1,15.1%
10,COc1ccc(S(=O)(=O)N2CCOCC2)c(Cl)c1Cl,-18.3%
11,Cc1ccc2c(c1)N(CCC(=O)NCCCN1CCCC1)C(=O)C(C)O2 (stereo not drawn),22.4%
12,O=C(Nc1ccccc1)C(O)C(O)C(=O)Nc1ccccc1 (stereo not drawn),16.8%
13,CCOC(=O)c1cc(CC)sc1NC(=O)Cc1ccccc1,25.9%
14,CC(=O)c1cc2c(cc1N(C(=O)Cn1nnc3ccccc31)C(C(=O)NCCC(C)C)c1cccnc1)OCO2 (stereo not drawn),8.92%
15,CC(C(=O)NC1CCCc2ccccc21)N1CCN(c2ccc(F)cc2)CC1 (stereo not drawn),-35.6%
16,CCOC(=O)c1ccc(NC(=S)N(Cc2cccnc2)Cc2ccco2)cc1,-53.2%
17,O=C(c1cc(-c2cccc(O)c2)on1)N1CCN(C(c2ccccc2)c2ccccc2)CC1,10.8%
18,CC(C)[C@H](NC(=O)NCCc1ccc(Cl)cc1)C(=O)O,5.9%
19,O=C(CSC1=NCCS1)NC(NC(=O)CSC1=NCCS1)c1ccccc1,18.6%
